Active and inactive are the calls of the source.
Key:
[1] = binders of probe aFSTL3 on microarray, primary screen, stem cell growth factor project, biochemical, small-molecule microarray, fluorescence 635/667 (AID 1064); conditions: higher = more signal;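 note: measures binding of the biotinylated anti-FSTL3 antibody to printed compounds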
[2] = binders from COS7 lysate, DM2A8 probe, primary screen, torsin A project, cell lysate, small-molecule microarray, fluorescence 635/667 (AID 1065); conditions: higher = more signal, COS7 lysate expressing mutant human TOR1A
[3] = binders of probe aFGF2 on microarray, primary screen, stem cell growth factor project, biochemical, small-molecule microarray, fluorescence 635/667 (AID 1067); conditions: higher = more signal;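 note: measures binding of biotinylated aFGF2 protein to printed compounds on slides; z-score merges feature fluorescence and signal-to-noise across triplicate slides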
[4] = binders of probe aFGF10 on microarray, primary screen, stem cell growth factor project, biochemical, small-molecule microarray, fluorescence 635/667 (AID 1071); conditions: higher = more signal;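 note: score merges 667 nm spot intensity and signal to noise from triplicate slides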
[5] = molecular target: Neurogenic locus notch homolog protein 2 (Homo sapiens) (UniProt Q04721); assay: Notch2 binders on small-molecule microarrays, primary screen, biochemical, small-molecule microarray, 635 nm fluorescence, stem cell growth factors (AID 1073); conditions: Notch2 binding, higher = more signal
[6] = molecular target: Pro-neuregulin-1, membrane-bound isoform (Homo sapiens) (UniProt Q02297); assay: NRG1 binders on small-molecule microarrays, primary screen, psychiatric disease protein project, biochemical, small-molecule microarray, fluorescence 635/667 (AID 1075); conditions: NRG1 binding, 635 nm fluorescence, higher = more signal;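 note: score combines 667 nm spot fluorescence with signal to noise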
[7] = tested on: Neuregulin-1 EGF-like domain; assay: binders of neuregulin-1 EGF-like domain, primary screen, biochemical, small-molecule microarray, 635 nm fluorescence (AID 1081); conditions: small-molecule microarray binding, higher = more signal;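 note: binding of the protein to compounds printed on small-molecule microarray slides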
[8] = FRG1 promoter luciferase signal modulators, primary screen, FRG1 inhibition for FSHD, cell-based, C2C12 myotubes, firefly/Renilla luciferase, luminescence (AID 1084); conditions: higher = more signal, called active from +8 up or from −8 down
[9] = binders of probe aFST on microarray, primary screen, stem cell growth factor project, biochemical, small-molecule microarray, fluorescence 635/667 (AID 1086); conditions: higher = more signal;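 note: score merges 667 nm fluorescence with signal-to-noise of each printed compound spot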
[10] = binders of probe aHhip on microarray, primary screen, stem cell growth factor project, biochemical, small-molecule microarray, fluorescence 635/667 (AID 1087); conditions: higher = more signal;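 note: score merges spot fluorescence at 667nm with spot signal to noise ratio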
[11] = tested on: PRMT1 (protein arginine N-methyltransferase 1); assay: PRMT1 binders on small-molecule microarrays, primary screen, biochemical, small-molecule microarray, 635 nm fluorescence (AID 1088); conditions: small-molecule microarray binding, higher = more signal;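 note: binding of Prmt1 protein to compounds spotted on small-molecule microarray slides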
[12] = yeast growth modulation, basal conditions, primary screen, YJM789 clinical isolate, OD600, 24 h (AID 1089);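 note: growth of clinical yeast isolate S. cerevisiae YJM 789 seeded 1000 cells per well; test concentration not given here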; conditions: S. cerevisiae YJM789 growth, higher = more signal, called active from +8 up or from −8 down
[13] = fission yeast growth modulation, primary screen, strain 972, OD600, 24 h, no modulator (AID 1090);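 note: basal condition with compound alone and no growth modifier present; test concentration not given here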; conditions: S. pombe 972 growth, higher = more signal, called active from +8 up or from −8 down
[14] = S. cerevisiae growth modulation with rapamycin, primary screen, strain BY4716, OD600, 96 h (AID 1091); conditions: higher = more signal, called active from +8 up or from −8 down; note: test concentration not given here
[15] = molecular target: Torsin-1A-interacting protein 2 (Homo sapiens) (UniProt Q8NFQ8); assay: LULL1 binders on small-molecule microarray, primary screen, cell lysate, human LULL1 lysate, 635/667 nm fluorescence (AID 1092); conditions: hLULL1 lysate binding, 635 nm fluorescence, higher = more signal;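 note: probe is lysate of COS7 cells overexpressing human LULL1; score merges per-feature 667 nm fluorescence with signal-to-noise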
[16] = E. coli growth modulation, two-sided OD650, primary screen, E. coli filamentation project, strain DRC41, 24 h (AID 1093); conditions: OD650, 24 h, higher = more signal, called active from +8 up or from −8 down;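 note: MC1000 strain lacking acrAB efflux and sulA so SOS filamentation is blocked; test concentration not given here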
[17] = small-molecule microarray binders of probe aLefty2, primary screen, biochemical, biotinylated probe, 635/667 nm fluorescence (AID 1094); conditions: higher = more signal;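 note: score merges spot fluorescence near 667 nm with spot signal-to-noise ratio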
[18] = tested on: Noggin (protein binding on small-molecule microarray); assay: Noggin binders on small-molecule microarray, primary screen, biochemical, 635/667 nm fluorescence (AID 1095); conditions: 635 nm fluorescence, higher = more signal;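 note: score merges 667 nm feature fluorescence with signal to noise over triplicate slides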
[19] = molecular target: Neurogenic locus notch homolog protein 3 (Homo sapiens) (UniProt Q9UM47); assay: NOTCH3 binders on small-molecule microarray, primary screen, biochemical, 635/667 nm fluorescence (AID 1096); conditions: NOTCH3 binding, 635 nm fluorescence, higher = more signal
[20] = small-molecule microarray binders of probe aEGFR, primary screen, biochemical, biotinylated probe, 635/667 nm fluorescence (AID 1097); conditions: higher = more signal;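 note: probe is a biotinylated anti-EGFR antibody binding compounds printed on slides; score combines fluorescence near 667 nm and signal to noise of each spot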

Neurogenic locus notch homolog protein 3 (Homo sapiens), sequence (Q9UM47 whole entry, looked up): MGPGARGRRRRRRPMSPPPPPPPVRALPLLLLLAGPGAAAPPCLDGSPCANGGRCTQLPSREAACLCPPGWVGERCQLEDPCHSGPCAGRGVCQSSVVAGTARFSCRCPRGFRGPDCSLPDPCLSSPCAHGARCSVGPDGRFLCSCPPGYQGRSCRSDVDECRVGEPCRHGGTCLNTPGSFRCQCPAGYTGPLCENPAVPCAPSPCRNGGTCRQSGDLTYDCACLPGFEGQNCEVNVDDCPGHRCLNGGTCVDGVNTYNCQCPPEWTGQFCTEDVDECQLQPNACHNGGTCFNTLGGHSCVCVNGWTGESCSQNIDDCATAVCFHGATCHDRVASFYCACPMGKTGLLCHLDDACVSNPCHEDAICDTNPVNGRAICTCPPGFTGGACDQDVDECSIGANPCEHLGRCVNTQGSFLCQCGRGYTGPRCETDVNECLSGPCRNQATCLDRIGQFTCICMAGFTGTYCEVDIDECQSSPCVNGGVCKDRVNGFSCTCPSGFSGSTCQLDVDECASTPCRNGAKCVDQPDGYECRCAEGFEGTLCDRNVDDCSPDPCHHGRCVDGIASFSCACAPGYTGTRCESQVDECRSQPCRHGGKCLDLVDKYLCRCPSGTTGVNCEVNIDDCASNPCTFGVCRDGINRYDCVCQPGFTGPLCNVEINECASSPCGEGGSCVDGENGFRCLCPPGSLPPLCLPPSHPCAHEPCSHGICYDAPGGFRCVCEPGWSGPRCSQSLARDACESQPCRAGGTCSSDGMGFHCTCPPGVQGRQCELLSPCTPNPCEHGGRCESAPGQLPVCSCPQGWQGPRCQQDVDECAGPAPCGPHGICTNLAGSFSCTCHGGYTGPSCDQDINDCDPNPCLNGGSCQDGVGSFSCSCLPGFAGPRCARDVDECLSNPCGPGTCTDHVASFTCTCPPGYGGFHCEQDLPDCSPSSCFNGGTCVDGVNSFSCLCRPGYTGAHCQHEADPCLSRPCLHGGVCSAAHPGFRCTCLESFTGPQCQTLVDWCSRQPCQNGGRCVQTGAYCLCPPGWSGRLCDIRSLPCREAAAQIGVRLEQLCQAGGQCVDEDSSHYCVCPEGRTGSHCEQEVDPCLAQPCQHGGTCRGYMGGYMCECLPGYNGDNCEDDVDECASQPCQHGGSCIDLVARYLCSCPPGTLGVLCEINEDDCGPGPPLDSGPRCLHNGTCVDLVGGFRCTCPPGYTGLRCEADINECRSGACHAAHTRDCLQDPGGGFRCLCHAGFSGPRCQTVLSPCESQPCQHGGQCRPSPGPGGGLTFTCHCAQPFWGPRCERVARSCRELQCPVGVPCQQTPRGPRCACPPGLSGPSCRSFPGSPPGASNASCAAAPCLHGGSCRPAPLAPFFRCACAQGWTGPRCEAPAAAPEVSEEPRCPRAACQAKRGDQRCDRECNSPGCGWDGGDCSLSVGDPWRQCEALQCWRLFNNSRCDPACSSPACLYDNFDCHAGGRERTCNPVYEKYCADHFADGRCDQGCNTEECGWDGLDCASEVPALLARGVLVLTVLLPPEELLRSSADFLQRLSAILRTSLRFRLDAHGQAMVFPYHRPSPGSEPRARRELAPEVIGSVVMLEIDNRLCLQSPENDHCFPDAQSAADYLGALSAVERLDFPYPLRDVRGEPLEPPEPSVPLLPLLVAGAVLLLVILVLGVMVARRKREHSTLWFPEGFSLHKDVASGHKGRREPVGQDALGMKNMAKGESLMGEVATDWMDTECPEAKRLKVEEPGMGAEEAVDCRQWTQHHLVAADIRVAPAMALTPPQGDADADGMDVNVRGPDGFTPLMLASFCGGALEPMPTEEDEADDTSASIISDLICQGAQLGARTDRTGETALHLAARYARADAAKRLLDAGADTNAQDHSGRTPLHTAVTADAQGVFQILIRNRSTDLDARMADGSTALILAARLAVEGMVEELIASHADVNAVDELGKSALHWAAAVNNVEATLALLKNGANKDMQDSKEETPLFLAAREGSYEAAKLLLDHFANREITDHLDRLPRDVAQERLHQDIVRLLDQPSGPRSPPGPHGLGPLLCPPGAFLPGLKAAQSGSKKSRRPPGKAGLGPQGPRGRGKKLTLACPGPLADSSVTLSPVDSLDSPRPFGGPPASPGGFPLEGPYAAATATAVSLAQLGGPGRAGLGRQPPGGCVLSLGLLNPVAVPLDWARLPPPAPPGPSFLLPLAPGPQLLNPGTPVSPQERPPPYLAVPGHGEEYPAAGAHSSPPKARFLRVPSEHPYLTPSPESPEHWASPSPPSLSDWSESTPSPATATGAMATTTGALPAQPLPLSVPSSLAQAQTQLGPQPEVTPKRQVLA
Torsin-1A-interacting protein 2 (Homo sapiens), sequence (Q8NFQ8 whole entry, looked up): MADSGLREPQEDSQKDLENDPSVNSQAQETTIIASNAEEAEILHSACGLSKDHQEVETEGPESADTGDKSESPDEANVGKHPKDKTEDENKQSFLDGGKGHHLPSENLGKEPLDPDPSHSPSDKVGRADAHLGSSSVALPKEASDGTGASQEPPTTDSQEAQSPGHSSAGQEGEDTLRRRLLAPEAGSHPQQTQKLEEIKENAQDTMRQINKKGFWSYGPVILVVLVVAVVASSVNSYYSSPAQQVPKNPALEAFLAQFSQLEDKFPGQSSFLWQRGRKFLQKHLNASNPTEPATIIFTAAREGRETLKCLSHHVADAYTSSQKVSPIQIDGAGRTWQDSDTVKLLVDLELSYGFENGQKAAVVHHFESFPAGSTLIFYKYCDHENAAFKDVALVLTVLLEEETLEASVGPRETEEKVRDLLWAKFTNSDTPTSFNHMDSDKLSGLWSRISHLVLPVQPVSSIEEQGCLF
Pro-neuregulin-1, membrane-bound isoform (Homo sapiens), sequence (Q02297 whole entry, looked up, the tested form may be a part, canonical isoform): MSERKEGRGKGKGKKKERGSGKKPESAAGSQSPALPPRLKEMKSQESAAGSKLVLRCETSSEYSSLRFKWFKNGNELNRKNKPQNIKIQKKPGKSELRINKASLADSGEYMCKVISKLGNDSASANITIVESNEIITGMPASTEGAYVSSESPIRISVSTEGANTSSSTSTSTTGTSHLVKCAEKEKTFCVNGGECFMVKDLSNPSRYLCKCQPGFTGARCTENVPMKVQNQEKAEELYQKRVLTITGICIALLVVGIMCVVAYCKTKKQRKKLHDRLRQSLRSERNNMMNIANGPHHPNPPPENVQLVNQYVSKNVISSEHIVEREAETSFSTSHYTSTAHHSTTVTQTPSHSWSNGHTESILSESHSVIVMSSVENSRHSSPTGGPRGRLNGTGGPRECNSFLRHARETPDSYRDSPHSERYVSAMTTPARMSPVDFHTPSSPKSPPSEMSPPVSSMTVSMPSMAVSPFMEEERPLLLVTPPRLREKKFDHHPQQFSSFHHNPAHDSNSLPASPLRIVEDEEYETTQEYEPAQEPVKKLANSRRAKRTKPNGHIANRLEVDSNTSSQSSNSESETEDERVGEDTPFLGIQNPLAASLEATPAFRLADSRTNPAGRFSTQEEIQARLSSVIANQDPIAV

Row | Compound | composite z-score [1] | composite z-score [2] | composite z-score [3] | composite z-score [4] | composite z-score [5] | composite z-score [6] | composite z-score [7] | z-score [8] | composite z-score [9] | composite z-score [10] | composite z-score [11] | z-score [12] | z-score [13] | z-score [14] | composite z-score [15] | z-score [16] | composite z-score [17] | composite z-score [18] | composite z-score [19] | composite z-score [20]
1 | Cc1ccc(F)cc1S(=O)(=O)N[C@@H]1CCN(Cc2ccc(Oc3ccccc3)cc2)C1 | -0.191 | 0.45 | -0.144 | -0.3 | -0.155 | 0.0412 | -0.014 | -1.9 (inactive) | 0.0111 | -0.34 | -0.434 | -21.2 (active) | -21.4 (active) | -3.22 (inactive) | -0.367 | -14.1 (active) | -0.0073 | 0.966 | 0.551 | -0.0953
2 | COCCOC(=O)N1C(=O)[C@@]2(c3cc(C#CC4(O)CCCCCC4)ccc31)[C@H](C(=O)N1CCCCCCC1)[C@H]1C(=O)O[C@H](c3ccccc3)[C@H](c3ccccc3)N1[C@@H]2c1ccc(OCCO)cc1 | 3.43 | 1.62 | 0.79 | 1.2 | 1.26 | 2.18 | 1.24 | -3.21 (inactive) | 3.29 | 1.77 | 1.53 | 0.474 (inactive) | 0.638 (inactive) | 2.39 (inactive) | 3.7 | 1.82 (inactive) | 1.77 | 1.89 | 1.03 | 0.757
3 | CCCC=C(CCC)[C@@H](NP(=O)(c1ccccc1)c1ccccc1)c1ccc(C(F)(F)F)cc1 | -0.176 | 0.158 | -0.0975 | 0.0842 | 0.131 | 1.74 | 0.557 | 1.96 (inactive) | 0.237 | 0.0216 | 0.804 | -0.276 (inactive) | 0.423 (inactive) | 0.0291 (inactive) | 1.01 | -0.159 (inactive) | 0.0593 | -0.13 | 0.11 | 0.58
4 | NCCCCCCNC(=O)[C@H]1C[C@H]2C(=O)N[C@@H](Cc3ccccc3)C(=O)N2[C@H]1c1ccc(O)cc1 | 0.465 | 0.399 | -0.0334 | 0.0116 | 0.421 | 1.34 | 1.18 | 1.1 (inactive) | 0.377 | -0.196 | 1.11 | -1.8 (inactive) | -0.599 (inactive) | -1.24 (inactive) | 2.45 | 0.933 (inactive) | -0.0824 | 1.07 | 0.272 | -0.0685
5 | COc1ccc([Si](C)(C)[C@H]2[C@H](CCn3cc(CCO)nn3)O[C@@]3(C(=O)N(Cc4ccc(N5C(=O)c6cccc7cccc5c67)cc4)c4ccccc43)[C@@H]2C)cc1 | -0.619 | 0.355 | -0.0583 | 0.53 | 0.611 | 1.16 | 1.1 | -4.65 (inactive) | 0.372 | 0.0695 | 1.55 | -0.246 (inactive) | 0.983 (inactive) | 6.07 (inactive) | 1.86 | 2.76 (inactive) | -0.0895 | 1.41 | 1.09 | -0.0371
6 | Cc1ccc(S[C@]2(C(=O)O)CC(=O)N(Cc3ccccc3Cl)[C@@H]2c2ccc(CO)cc2)cc1 | 0.96 | -0.614 | -0.113 | 0.449 | -0.72 | 0.103 | -0.408 | -0.917 (inactive) | -0.172 | -0.0994 | -0.164 | -0.0285 (inactive) | -1.31 (inactive) | 0.644 (inactive) | 2.95 | -0.0647 (inactive) | 0.0069 | -1.46 | -0.944 | -0.119
7 | COCCOC(=O)N1C(=O)[C@@]2(c3cc(C#Cc4ccc(OC)cc4)ccc31)[C@H](C(=O)NC[C@H](O)c1ccccc1)[C@H]1C(=O)O[C@H](c3ccccc3)[C@H](c3ccccc3)N1[C@@H]2c1ccc(O)cc1 | -0.179 | 0.504 | 0.0086 | 0.589 | 1.37 | 0.566 | 1.23 | 0.427 (inactive) | 0.57 | 0.012 | 1.54 | 0.254 (inactive) | 1.06 (inactive) | 1.08 (inactive) | 2.49 | 0.394 (inactive) | -0.0159 | 0.793 | 1.05 | 0.268
8 | CCCCN1CC=CC23O[C@@H]4C=CCOC(=O)[C@@H]4[C@H]2C(=O)N(C(C)CO)[C@@H]3C1=O (stereo not given in full) | 0.762 | -0.665 | -0.187 | -0.174 | -1.03 | 1.7 | 0.745 | 1.66 (inactive) | -0.0725 | -0.189 | -1.57 | -0.543 (inactive) | -1.22 (inactive) | -0.557 (inactive) | -0.449 | -0.479 (inactive) | -0.205 | -0.929 | -1.25 | -0.216
9 | COc1ccc([Si](C)(C)[C@@H]2[C@@H](CCO)O[C@]3(C(=O)N(Cc4cccc(N5C(=O)c6ccccc6Oc6ccccc65)c4)c4ccccc43)[C@H]2C)cc1 | 0.393 | 0.123 | -0.134 | -0.173 | -0.571 | 0.536 | 0.602 | 0.133 (inactive) | 0.0472 | -0.134 | 1.17 | 2.79 (inactive) | -0.483 (inactive) | 36.9 (active) | 1.46 | 1.21 (inactive) | -0.0666 | -0.224 | 0.0578 | -0.281
10 | COc1cc2c(cc1OC)CN(C(=O)[C@H]1[C@@H]3C(=O)O[C@@H](c4ccccc4)[C@@H](c4ccccc4)N3[C@@H](c3ccc(OCCO)cc3)[C@]13C(=O)Nc1ccc(C#CC4(O)CCCCCC4)cc13)CC2 | 1.18 | 0.774 | -0.0358 | 0.326 | 1.51 | 1.25 | 1.32 | -0.126 (inactive) | 1.6 | 1.65 | 1.56 | 3.2 (inactive) | 1.28 (inactive) | 4.84 (inactive) | 2.37 | 2.32 (inactive) | 1.02 | 1.47 | 1.09 | 0.678

Source: PubChem BioAssay
